A selection: hits, their analogues and other compounds. The true share with any hit is near 1.2%.
RGS8-Gao – RGS8-Galphao binding modulators, primary screen, biochemical, multiplexed bead flow cytometry | response (percent of control binding), % at 10 µM | actives lie on both sides | AID 1423, 2008 | 220,000 compounds, 0.34% hits | Guanine nucleotide-binding protein G(o) subunit alpha (Homo sapiens), P09471; in the data active = response below about 60% or above about 140%; inactive = in between;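 also: Galphao activated as the GDP aluminium fluoride complex binding bead-coupled RGS8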
Target sequence (P09471 whole entry, looked up): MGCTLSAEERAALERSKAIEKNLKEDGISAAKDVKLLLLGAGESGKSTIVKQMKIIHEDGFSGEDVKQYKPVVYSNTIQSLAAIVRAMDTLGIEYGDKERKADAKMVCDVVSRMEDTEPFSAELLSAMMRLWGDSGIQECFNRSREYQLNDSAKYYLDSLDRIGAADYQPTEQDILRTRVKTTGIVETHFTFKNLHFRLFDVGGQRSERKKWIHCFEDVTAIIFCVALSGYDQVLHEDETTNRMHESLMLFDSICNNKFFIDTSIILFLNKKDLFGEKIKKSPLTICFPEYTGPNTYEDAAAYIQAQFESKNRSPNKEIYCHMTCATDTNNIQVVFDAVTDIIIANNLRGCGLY
RGS4-Gao reg – modulators of RGS4 binding to Galphao, primary screen, biochemical, multiplexed bead flow cytometry; binding response (% of control), % at 10 µM; actives lie on both sides; 220,000 compounds, 0.33% hits; Guanine nucleotide-binding protein G(o) subunit alpha (Homo sapiens), P09471; in the data active = binding response below about 49% or above about 150%; inactive = in between;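 also: fluorescent Galphao activated with aluminum fluoride binding bead-coupled RGS4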
GSH bead fluor – compound fluorescence on glutathione beads, profiling panel, artefact control, biophysical, 488/530 nm, flow cytometry; GSH beads flow cytometry, compound fluorescence 488/530 nm; active compounds read high; fluorescence (KMESF) at 10 µM; 190,000 compounds, 0.25% hits; in the data active = fluorescence above about 89;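 also: glutathione beads carrying GST-tagged Bcl family fusion proteins plus one bare bead set; values are compound well signal with DMSO vehicle wells as background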
RGS7-Gao – RGS7-Galphao binding modulators, primary screen, biochemical, multiplexed bead flow cytometry; binding response (% of control), % at 10 µM; actives lie on both sides; 220,000 compounds, 0.35% hits; AID 1439, 2008; Guanine nucleotide-binding protein G(o) subunit alpha (Homo sapiens), P09471; in the data active = binding response below about 49% or above about 150%; inconclusive = no clear call, values can overlap the other calls; inactive = in between;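 also: fluorescent Galphao held in activated GDP-AlF4 state binding bead-coupled RGS7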
RGS16-Gao HTS – modulators of RGS16 binding to Galphao, primary screen, biochemical, human proteins, multiplexed bead flow cytometry | AID 1441, 2008 | binding response (% of control), % at 10 µM | bead-based flow cytometry RGS16-Galphao binding, fluorescence; actives lie on both sides | Regulator of G-protein signaling 16 (Homo sapiens) + Guanine nucleotide-binding protein … | 220,000 compounds, 0.38% hits; call rule not given here;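 also: Galphao activated by GDP with aluminum fluoride before binding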
Avidin fluor – green autofluorescence of compounds with avidin beads – biophysical, 488/530 nm, flow cytometry, artefact control, profiling panel; compound fluorescence 488/530 nm; active compounds read high; fluorescence (KMESF) at 10 µM; 220,000 compounds, 0.38% hits; AID 1775, 2009; in the data active = fluorescence above about 47
Active calls of the source: *; ? = inconclusive; . = no result given; + = active, no number; [ ] = dose if it differs, or a comment.

SMILES	RGS8-Gao	RGS4-Gao reg	GSH bead fluor	RGS7-Gao	RGS16-Gao HTS	Avidin fluor
CN(C)S(=O)(=O)c1cccc(NC(=S)N2CCc3ccccc32)c1	89.1	131.4	14	?	98.4	154*
O=C1Nc2ncccc2OC1CCCl (stereo unspecified)	96.2	97.5	258*	100.1	98.5	8
Cc1cccc(C2c3[nH]c4ccccc4c3CCN2C(=O)Cc2n[nH]c(C)n2)n1 (stereo unspecified)	100.5	101.0	18	100.5	102.9	6
COc1ccc(C2/C(=C(\O)c3ccc4c(c3)OCCO4)C(=O)C(=O)N2Cc2ccco2)c(OC)c1 (stereo unspecified)	105.8	117.3	122*	112.0	112.9	8
COc1cc(C(=O)OCC#N)ccc1OCc1c(C)noc1C	100.5	103.8	.	?	100.4	9
CCC(C)C(NC(C)=O)C(=O)NC(=O)NC(c1ccccc1)c1ccccc1 (stereo unspecified)	102.1	110.6	5	107.1	106.9	6
CN(C)c1ccc(C2NCCS2)cc1 (stereo unspecified)	47.0*	15.2*	11	27.4*	21.1*	9
COC(=O)c1c(NC(NC(=O)C(C)C)C(Cl)(Cl)Cl)sc2c1CCCC2 (stereo unspecified)	63.2	77.0	8	87.1	13.8	2
CCOC(=O)c1[nH]c2ccc(OC)cc2c1NC(C)=O	100.6	106.3	15	120.7	101.8	62*
Cc1ccc(C(=O)Nc2ccc(S(=O)(=O)N3CCc4ccccc4C3)cc2)o1	100.0	102.8	19	100.2	100.8	50*
Cc1cccc(-n2cc(-c3ccccc3)c3c(=O)[nH]cnc32)c1	94.9	90.6	11	89.1	97.0	10
O=C(NCc1cccnc1)Nc1cccc(NC(=O)NCc2cccnc2)c1	100.0	102.2	49	102.1	103.1	3
CCCC(C)NC(=O)COC(=O)c1cccc(NS(C)(=O)=O)c1 (stereo unspecified)	101.5	94.2	.	?	102.7	6
CCCCNC(=O)CN(c1cccc(Br)c1)S(C)(=O)=O	101.7	104.3	20	101.3	105.7	23
CCn1c(SCC(=O)N2CCCCC2C)nnc1-c1ccc(S(=O)(=O)N2CCN(C)CC2)cc1 (stereo unspecified)	110.1	109.9	264*	107.0	131.7	7
Cc1ccc(-c2nc3ccccc3c(=O)n2NC(=O)COc2ccccc2)cc1	94.8	94.6	231*	91.3	97.2	15
C=CCN1C(=O)S/C(=C\c2ccc3c(c2)n(C)c(=O)n3C)C1=O	87.3	97.0	10	97.2	52.3	1
Cc1cc(OC(=O)c2ccc(S(=O)(=O)N3CCCCC3)cc2)c([N+](=O)[O-])c(=O)[nH]1	103.0	95.2	11	102.3	107.5	10
CCN1/C(=C/c2ccc3cc(C)ccc3[n+]2CC)Sc2ccccc21	109.6	168.7*[activator]	7	225.3*[activator]	109.8	11
CC1(C)CC(=O)C2=C(C1)N(c1ccc(F)cc1)C(N)=C(C#N)C2c1cccs1 (stereo unspecified)	106.0	107.3	19	106.6	106.2	4
CCN1C(=O)S/C(=C/c2ccsc2)C1=O	104.1	98.8	26	106.1	105.1	52*
CC(C)CNC(=O)NC(=O)COC(=O)c1ccccc1Sc1ccc(C(F)(F)F)cc1[N+](=O)[O-]	98.4	103.5	11	105.1	94.6	23
CS(=O)(=O)Nc1ccc(C(=O)Nc2ccc(S(=O)(=O)N3CCCC3)cc2)cc1	99.2	98.2	14	?	98.1	12
CCOC(=O)N1CCN(Cc2cc(=O)oc3ccc(Cl)cc23)CC1	101.8	101.6	267*	101.7	101.8	7
CCOC(=O)N1CCN(c2cc(NCCO)c([N+](=O)[O-])c3nonc23)CC1	94.6	83.9	21	133.2	96.6	103*
CCN(CC)c1ccc2cc(-c3nc(-c4ccc(OC)cc4)cs3)c(=O)oc2c1	176.9*[activator]	808.3*[activator]	445*	+[activator]	922.6*[activator]	636*
COc1ccc([N+](=O)[O-])cc1COc1cc(C)cc2oc(=O)cc(-c3ccccc3)c12	104.5	104.2	28	99.8	102.8	9
COc1ccc(OC)c(C(=O)c2coc3ccc(O)cc23)c1	100.9	103.2	88*	107.0	103.7	13
